PAFAH1B2 inh: PAFAH1B2 (human) inhibition; recombinant PAFAH1B2, FP-rhodamine activity probe, fluorescence polarization; inhibition, % at 3.39 µM; 340,000 compounds, 1.2% hits;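 active means inhibition above the mean of all tested compounds plus 3 SD, cut at about 24% in these data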;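 further: 0% = enzyme with DMSO and 100% = wells lacking PAFAH1B2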
pPAFAH inh: pPAFAH (human) enzyme inhibition; AID 463082; 330,000 compounds, 1.5% hits; inhibition, % at 3.39 µM; Q13093; recombinant pPAFAH, FP-rhodamine probe fluorescence polarization;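 active means inhibition above the mean inhibition across the screen plus 3 SD, cut at about 25% in these data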;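 further: inhibitors block binding of the rhodamine activity-based probe so polarization drops; 0% = enzyme with DMSO and 100% = wells lacking pPAFAH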
PAFAH1B3 FP inh: PAFAH1B3 (human) inhibition; inhibition, % at 3.39 µM; AID 492972; 340,000 compounds, 0.28% hits; Q15102; recombinant PAFAH1B3, FP-rhodamine probe, fluorescence polarization;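 active means inhibition above the screen-wide average of all tested compounds plus 3 SD, cut at about 25% in these data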;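 further: 0% = enzyme with DMSO only and 100% = wells lacking PAFAH1B3 protein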
PAFAH2 FP inh: PAFAH2 (human) inhibition; Q99487; recombinant PAFAH2, FP-rhodamine activity probe, fluorescence polarization; inhibition, % at 3.39 µM; AID 492956; 340,000 compounds, 0.99% hits;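 active means inhibition above the mean over all tested compounds plus 3 SD, cut at about 30% in these data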;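 further: inhibitors block probe labeling of enzyme so polarization drops; 0% = enzyme with DMSO and 100% = wells lacking PAFAH2 protein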
eLon inh: E. coli protease La inhibition; purified E. coli Lon protease, fluorescence polarization; P0A9M0; AID 602123; 360,000 compounds, 0.42% hits; inhibition, % at 7.94 µM; in the data active means inhibition above about 13%, passing the limit was not always enough;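 further: 0% = enzyme with probe and DMSO and 100% = no enzyme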
Rin1 Abl inh: human Rin1-Abl interaction inhibition; TR-FRET Rin1/Abl binding, biochemical; inhibition, % at 7.35 µM; 360,000 compounds, 0.4% hits; AID 588664; in the data active means inhibition above about 5%, passing the limit was not always enough
The depositor's hits bear a star; / = no result shown. Compounds with a hit are over-represented: about 3.1% of the library has one in this group of screens.

SMILES	PAFAH1B2 inh	pPAFAH inh	PAFAH1B3 FP inh	PAFAH2 FP inh	eLon inh	Rin1 Abl inh
CC(C)CSc1nc2c(=O)[nH][nH]c(=O)c2n1Cc1ccccc1	19	30*	9	1	-6	0
O=C(NCc1cccc(Cl)c1)c1cccnc1	-1	-4	-2	-5	9	5
CC(Oc1ccc(Br)cc1)C(=O)Nc1cc(Cl)ccc1N1CCN(C)CC1 (stereo unspecified)	3	3	7	-2	-1	0
CC(Sc1ccc(Cl)cc1)C(=O)NNC(=O)c1ccccc1O (stereo unspecified)	28*	10	2	25	7	-2
Cc1cccn2c(=O)c(C=NCc3ccco3)c(Nc3ccc(SC(F)F)cc3)nc12	2	34*	-1	-5	4	0
Cc1cc(Cl)ccc1OCC(=O)Nc1ccccc1NS(=O)(=O)c1cccs1	24	33*	11	-3	1	-1
Cn1cccc1C(=O)OCC(=O)Nc1cc(C(C)(C)C)nn1-c1ccccc1	0	29*	-1	0	11	-1
O=C(COC(=O)C1(c2ccc(F)cc2)CCCC1)N1CCc2ccccc21	28*	-6	6	-1	-7	1
COc1ccc(CN(C)C(=O)c2ccc(NC(=O)CC3SC(N4CCCC4)=NC3=O)cc2)c(OC)c1 (stereo unspecified)	-2	0	-4	3	-4	2
Cc1ccc(-c2cn(-c3ccccc3)c(SCC(N)=O)n2)cc1C	-4	30*	2	8	6	-2
COc1ccc(NS(=O)(=O)c2cccc(C(=O)OCC(=O)c3c(N)n(C)c(=O)n(C)c3=O)c2)cc1	2	29*	2	9	0	5
Cc1ccccc1OCCn1c(S(=O)(=O)O)nc2c(N)ncnc21	28*	4	45*	46*	3	1
Cc1ccc(CSCCNS(=O)(=O)c2ccc([N+](=O)[O-])cc2)cc1	25*	7	-5	3	-19	-1
CCOc1ccc(C(=O)NCC(=O)N2CC=C(c3ccccc3)CC2)cc1OCC	3	3	1	-4	-4	2
COCCN(C(=O)COC(=O)c1nc(Cl)ccc1Cl)c1c(N)n(Cc2ccccc2)c(=O)[nH]c1=O	8	-5	2	1	4	2
O=C(O)c1ccc(Cn2cnc3scc(-c4ccccc4)c3c2=O)cc1	26*	3	16	4	-7	2
Cc1ccccc1C(=O)c1cccn1CC(=O)NCc1cccc(Cl)c1	8	6	0	10	5	1
Cc1cc(C)c(C#N)c(SCC(=O)N(CCC#N)c2ccc3c(c2)OCCO3)n1	12	/	0	9	8	5
CCOC(=O)c1ccc2[nH]c(C)c(C)c2c1	4	10	13	2	-7	-1
O=S(=O)(Oc1ccccc1N1CCCCC1)c1ccccc1	31*	-6	5	7	-14	4
COc1ccc(C(=O)NC(C)Cc2c[nH]c3ccccc23)cc1 (stereo unspecified)	/	/	/	/	2	-1
Cc1ccc(OCCNC(=O)c2ccccc2OCc2c(C)noc2C)cc1	10	3	6	-1	-3	1
COc1ccc(NS(=O)(=O)c2ccc(-c3n[nH]c(=S)n3Cc3ccccc3)cc2)cc1	16	25*	8	-1	-5	2
CN(CCc1ccccc1)C(=O)c1ccc(NC(=O)Cc2cccc(NC(=O)C3CCN(C(=O)C4CCC4)CC3)c2)cc1	6	/	9	-5	2	-3
COC(=O)C1=C(C(=O)OC)C(C(=O)OC)N2C=CC=CC2=C1C(=O)OC (stereo unspecified)	/	/	/	/	-5	-2
SMILES	PAFAH1B2 inh	pPAFAH inh	PAFAH1B3 FP inh	PAFAH2 FP inh	eLon inh	Rin1 Abl inh
C/C(=N\OC(=O)c1ccc(F)cc1)c1nccs1	4	4	10	33*	-7	-2
Clc1ccc(CNc2nc(CN3CCOCC3)nc3scc(-c4ccccc4)c23)cc1	7	33*	9	-1	6	1
O=c1c2cn(Cc3ccccc3)c3ccccc3c-2nn1Cc1ccc(F)cc1Cl	-4	/	2	0	9	-2
O=C(Cc1cc(=O)oc2cc(O)ccc12)N[C@@H](Cc1c[nH]c2ccccc12)C(=O)O	7	9	9	6	1	-4
O=C(Nn1nnnc1Nc1ccccc1)C12CC3CC(CC(C3)C1)C2	27*	5	3	4	-7	1
O=c1c2c(C(F)(F)F)cc(C(F)(F)F)nc2[nH]n1-c1ccccc1	0	5	6	-1	3	0
CC(=O)Cc1cc(=O)c2c(C)cc(O)c(C3OC(CO)C(O)C(O)C3O)c2o1 (stereo unspecified)	4	9	10	3	1	-2
Cc1ccc([C@@H]2C3COCC=C3C(C#N)=C(N)C2(C#N)C#N)o1 (stereo partly specified)	1	13	7	6	69*	2
Cc1cc(C(=O)OCC(=O)NCc2cccs2)ccc1[N+](=O)[O-]	5	31*	5	19	8	3
CCOc1ccc(N(CC)C(=O)COc2cc(=O)n(C)c3ccccc23)cc1	8	28*	2	1	-5	-3
OC(c1ccc(F)c(F)c1)c1nc(-c2cccc3cccnc23)cs1 (stereo unspecified)	/	/	/	/	-18	-1
Cc1ccccc1-n1cc(-c2ccc(Br)cc2)nc1SCC(N)=O	/	10	/	/	-4	-1
O=C(CCSc1ccc(Cl)cc1)NN=C1CCCCCC1	25*	3	3	1	0	3
COc1ccccc1CCN=C(N)NS(=O)(=O)c1ccccc1F	1	1	10	-4	-7	-2
Cc1[nH]c2ccccc2c1/C=N/NC(=O)c1ccccc1	5	8	4	5	-3	0
CC(C)N(Cc1ccccc1)C(=O)COC(=O)c1ccc(S(=O)(=O)N2CCOCC2)cc1	11	-6	5	1	-7	3
CC(=O)c1c[nH]c(C(=O)NCc2cccc(C(F)(F)F)c2)c1	-1	-4	4	2	-15	0
CC(OC(=O)c1c2c(nc3ccccc13)/C(=C\c1ccc3c(c1)OCO3)CCC2)C(=O)Nc1ccc(S(N)(=O)=O)cc1 (stereo unspecified)	9	/	5	-19	77*	-1
CCN(CC)c1ccc(NC(=O)COC(=O)c2ccc3ccccc3n2)cc1	-5	26*	7	-4	13	0
Cc1csc(CNc2ncnc3ccc(-c4ccccc4Cl)cc23)c1	-6	29*	0	-12	-5	-3
CCCc1cc2c(OC(=O)CC)c(-c3ccc(C(=O)OCC)o3)c(=O)oc2cc1OC	19	18	60*	67*	-13	-1

Source: PubChem
